# In the library only some 21% were active in any assay of this set; here they are far more common.
# CHX counter: counter-screen for Shiga toxin inhibitors: cycloheximide protein synthesis inhibition | 12% of 300,000 active | max response, % | cell reporter, cycloheximide protein synthesis inhibition counterscreen; in the data active means max response mostly above about 13%, no sharp cut-off; inactive means mostly below about 14%; further: read at 38.3 µM for the half of the compounds with a filed dose; 0% is about no effect
# HCV inh: HCV inhibition. Huh7.5.1 HCVcc-Cre infection, luciferase reporter, 44 h. AID 651820. 3.4% of 340,000 active. Potency, µM (titrated, usually from 41.8 µM), inactives show at the highest dose activity change, negative = inhibition, usual class: inhibitors; further: potency means the concentration at half of the fitted maximal effect; on the % scale 0 is the no-effect control and ±100 the full control effect
#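 Luciferase read-out (15 sec integration) after a 15 min room-temperature substrate step quantifies HCVcc-Cre infection. Cells, 1,000 per well, had compound added 4 h post-plating, then virus at ~0.5 moi, and were cultured 44 h.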
# Pf growth 96h: P. falciparum growth inhibition at 96 hours | P. falciparum luciferase reporter growth, 96 h | Potency, µM (top dose mostly 28.7 µM), without a hit: top-dose activity change, negative = inhibition, usual class: inhibitors | 6.9% of 320,000 active; further: potency means the concentration at half of the fitted maximal effect; on the % scale 0 is the no-effect control and ±100 the full control effect
#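 Infected RBCs, 2% Hct / 0.05% parasitemia final; luciferase-reporter P. falciparum; cpd 96 h, 37 C, 5% CO2; luciferase detection reagent; luminescence.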
# Shiga inhibitor: inhibitors of Shiga toxin in Vero cells; Vero cells, Shiga toxin protein synthesis inhibition reporter; AID 2315; 9.2% of 290,000 active; inhibition, % at 38.7 µM; in the data active means inhibition mostly above about 28%, no sharp cut-off; inactive means mostly below about 43%; further: 0% is about no effect
# Pf growth 48h: P. falciparum growth inhibition at 48 hours (one generation); P. falciparum luciferase growth in erythrocytes, 48 h; Potency, µM (series often up to 28.7 µM), for inactives: at the highest dose activity change, negative = inhibition, hits mostly inhibitors; 5.9% of 310,000 active; AID 504832; further: potency means the concentration at half of the fitted maximal effect; on the % scale 0 is the no-effect control and ±100 the full control effect
#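 Cell-based growth assay: transgenic P. falciparum expressing firefly luciferase, cultured in red cells within RPMI 1640 containing 0.5% w/v Albumax, 24 mM bicarbonate and gentamycin. A drop in luciferase activity indicates inhibition.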
# HCMV inh: blocks human cytomegalovirus replication. HFF cells, HCMV-luciferase reporter, 72 h; hits give low values. activity change, negative = inhibition, % at 57.5 µM. 4.5% of 410,000 active. AID 1259415; in the data active means activity change below about -60%; inconclusive means no clear call, values can overlap the other calls; inactive means above about -39%; further: on the % scale 0 is the no-effect control and ±100 the full control effect
#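 Human foreskin fibroblasts infected with luciferase-reporter HCMV at MOI 1 PFU/cell, compounds at two doses. Luciferase measured 72 h post infection; normalized to buffer-only basal and Salinomycin (10uM) controls.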
# Numbers without * were called inactive; i = inactive; ? = inconclusive; . = no result shown; [ ] = remark or other dose. Unless noted, the call rests on the fitted dose curve; in most records, active means well fitted inhibition curve with a large enough effect; inconclusive means small, poorly fitted or top-dose-only effect, or another doubt; inactive means no such curve, though single readings can be large or run the other way.
SMILES,CHX counter,HCV inh,Pf growth 96h,Shiga inhibitor,Pf growth 48h,HCMV inh
CCOC(=O)c1c(NC(=O)c2cccs2)sc(C(=O)N2CCOCC2)c1C,.,-18.6%,.,.,.,-22.2
Cn1c(NCc2ccccc2Cl)nc2ccccc21,.,1.8%,.,.,.,251.0
O=C(NCc1ccc(F)cc1)c1ccncc1,-1.4,2.5%,6.57µM*,-8.3,-13.0%,46.3
CC(=O)c1ccc(NC(=O)CN2C(=O)c3cccnc3Sc3ccccc32)cc1,.,.,.,.,.,8.7
CC(C)[C@@H](C(=O)N1CCCC1)N1C(=O)N2CCc3c([nH]c4ccccc34)[C@@]2(C)C1=O,1.4,-4.4%,10.4µM*,-4.4,?,-26.4
O=C(/C=C/c1ccccc1[N+](=O)[O-])OCC(=O)c1ccccc1,36.6*,9.8%,-18.5%,79.3*,40.5%,?
Cc1ccc(C(=O)Nc2cccc(NC(=O)c3cccs3)c2)c(C)c1,3.9,-29.8%,11.7µM*,21.3,?,-6.8
COc1ccc(N2C(=O)CCC(C(=O)N3CCCCCC3)C2c2ccc(OC)c(OC)c2)cc1 (centres undefined),-3.9,1.7%,-7.1%,-20.8,20.6%,5.0
O=C(CC(SCCO)c1ccc2c(c1)OCO2)c1ccco1 (centres undefined),47.5*,?,14.7%,123.2*,57.6%,20.1
COc1ccc(F)cc1S(=O)(=O)NCCCn1ccnc1,-0.6,-3.2%,6.0%,-6.4,6.4%,-2.2
O=C(COC(=O)c1cncc(Br)c1)NC1CC1,16.4*,-5.4%,35.9%,-14.2,.,48.8
COc1ccc(C2CC(=O)c3ccccc3O2)cc1 (centres undefined),41.4*,2.7%[8.37 µM],238.7%,25.4,301.3%,26.2
Cc1onc(-c2ccccc2)c1C(=O)N1CCCSC1=Nc1ccccc1,6.0,13.0%,?,11.7,2.94µM*,-34.5
CCOC(=O)c1cc(C)n(Cc2ccccc2)c1C,24.7,-12.0%,6.57µM*,36.6,3.29µM*,57.7
COCCn1c(C)cc(/C=N/NC(=O)c2cccnc2)c1C,22.4*,17.5%,69.3%,68.8*,48.8%,-31.2
CC(=O)Nc1cccc(NC(=O)c2cc(C)on2)c1,21.3*,-3.6%,i,53.2*,95.7%,56.2
CCCCCc1nc2c(=O)n(C)c3ccccc3c2o1,64.4*,5.4%,1.6%,123.4*,?,-27.0
COC(=O)N1CCCCC1c1cc(C(=O)NCc2ccccc2)no1 (centres undefined),.,.,.,.,.,59.8
Cc1ccc(NCCN(C)C)c2c(=O)c3cc(O)ccc3sc12,.,10µM*,.,.,.,-98.7*
Fc1ccc(COc2ccc(Br)cc2CNCc2ccncc2)cc1,1.3,10µM*,?,-10.3,8.28µM*,?
COc1ccc(CC2(CO)CCN(S(=O)(=O)c3cccc4cccnc34)CC2)cc1,1.0,-13.3%,11.7µM*,2.6,-20.7%,-14.8
Cc1ccc(S(=O)(=O)CCC(=O)NNC(=O)CN(C)S(=O)(=O)c2ccc(C)cc2)cc1,.,0.5%,.,.,.,1.3
CC(c1ncncc1F)[C@](O)(Cn1cncn1)c1ccc(F)cc1F (some centres undefined),.,.,?,.,-11.1%,.
COC(=O)c1cc(NS(=O)(=O)c2ccc(N3CCOCC3)c(NC(C)=O)c2)cc(C(=O)OC)c1,-3.6,6.7%,?,-6.3,1.6%,-29.2
CCc1ccc(-n2c(=O)c3sc4ccccc4c3n(CC(=O)N(CC)Cc3ccccc3)c2=O)cc1,.,.,.,.,.,7.0
CC(C)/C=C/CN1CCC(Oc2ccc(C(=O)N3CCCC3)cc2)CC1,-3.5,.,-1.1%,-29.9,-11.4%,-19.7
Nc1ccc(Oc2ccc(Br)cc2)cc1,10.9,?,34.6%,10.3,24.8%,-6.1
CCN(C(=O)CN1C(=O)COc2ccc(S(=O)(=O)N3CCOCC3)cc21)c1cccc(C)c1,.,.,.,.,.,79.5
O=C(Cc1ccccc1)NNc1c2ccccc2nc2ccccc12,-2.5,?,81.3%,-4.9,-12.0%,-66.6*

# Screening data (PubChem BioAssay)
